A short description of experiment [1]: stimulators of nuclear beta-catenin in C2C12, primary screen, imaging, WNT3A-conditioned medium, mouse C2C12, NPC library (AID 1117326; in the data active means nuclear beta-catenin stimulation mostly above about 4.2%, no sharp cut-off; inactive means mostly below about 10%). Particulars: stronger effect = higher value.
Experiment [2] in a line: stimulators of insulin release from INS-1E, primary screen, cell-based, 5 mM glucose, NPC library (AID 1117329;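 active means compound raises insulin release from rat beta cells at 5 mM glucose, no numeric limit stated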). Particulars: rat INS-1E insulin secretion, at 10 µM, stronger effect = higher value.
Experiment [3] is described as follows: growth inhibition of GSK3B-pretreated HCT116 cells – cell-based, CellTiter-Glo, 0.2 to 20 µM (AID 1117336;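 active means compounds lowering colon cancer cell viability after pretreatment blocking the GSK3B kinase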). Particulars: HCT116 viability after GSK3B inhibitor, at 20 µM, stronger effect = higher value. (In ATP-based viability assays light output follows the ATP content of the culture.)
Experiment [4] in a line: inhibition of endothelial tube formation, primary screen, imaging, VEGF stimulated, CD31 staining, tube area, NPC library (AID 1117340;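 active means compound that reduces growth-factor-driven endothelial tube area in a mixed cell culture, no cutoff stated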). The conditions noted are these: VEGF-stimulated ADSC/ECFC co-culture, at 10 µM, stronger effect = higher value.
A short description of experiment [5]: glucagon-like peptide 1 release enhancers, primary assay, NCI-H716 cell line, NPC library (AID 1117341;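 active means compound raises GLP1 secretion from the human gut endocrine cells, with no numeric limit stated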). The conditions noted are these: NCI-H716 cells, at 10 µM, stronger effect = higher value.
Experiment [6] in a line: HCT116 colon cancer cell growth inhibition, primary screen, CellTiter-Glo luminescence, NPC library (AID 1117342;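 active means compounds that lower survival of HCT116 colon cancer cells in the luminescence readout, no numeric limit stated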). Particulars: at 20 µM (top of the series).
Experiment [7] is described as follows: CellTiter-Glo luminescent readout of SW480 viability loss, NPC library primary (AID 1117343;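 active means compounds that lower viability of the colon cancer cells in the luminescence readout, with no numeric limit stated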). Particulars: CellTiter-Glo luminescence; at 20 µM (top of the series).
A short description of experiment [8]: decreased DLD-1 cellular survival, CellTiter-Glo luminescent readout, NPC compound collection, primary HTS (AID 1117346;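 active means compounds that lower survival of DLD-1 colon cancer cells in the luminescence readout, no cutoff given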). The conditions noted are these: DLD-1 viability, CellTiter-Glo luminescence; at 20 µM (top of the series).
Experiment [9] in a line: survival rescue of mitochondrial mutant cells in low glucose, primary screen, MELAS cybrids, Rieske KO mouse fibroblasts, CellTiter-Glo (AID 1508586;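 active means mean z-score across replicates of 1.96 or higher in either the MELAS or the Rieske mutant cell line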;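 further: z relative to plate mean and SD of compound and empty wells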).
Experiment [10] in a line: hESC survival regulators, cell-based (AID 493140; call rule not given here;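 further: cells exposed to compounds for four days before counting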). Particulars: human embryonic stem cell survival screen; stronger effect = higher value.
Experiment [11] can be described thus: liver-stage malaria parasite growth inhibition, primary screen, cell-based, HepG2, luciferase luminescence, HepG2 viability (AID 624349; in the data active means parasite load remaining mostly below about 12%, no sharp cut-off; inactive means mostly above about 10%;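 further: 100% = mean of DMSO negative control wells on the same plate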). Particulars: P. berghei liver stage in HepG2, luciferase luminescence, concentration not given here; parasite load remaining: stronger effect = lower value; viability: measured here: HepG2 viability without parasites.
Experiment [12] is described as follows: sensitizers of A549 cells to miR-34 induction, primary screen, imaging, A549 dox-inducible miR-34, nuclei and caspase counts (AID 1347080). Particulars: A549 miR-34 inducible, Hoechst nuclei count, 48 h.
Experiment [13] deals with NAD(+) hydrolase SARM1 (Homo sapiens) (UniProt Q6SZW1). Description: SARM1 TIR NADase inhibitors, cell lysate, NAD-Glo luminescence (AID 1508614;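 active means compound whose remaining NAD level is above about 45 nM, limit read from the data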). Particulars: SAM-TIR HEK293T lysate NADase, at 1 µM, stronger effect = higher value.
Experiment [14] is described as follows: viability rescue of complex I mutant cybrids, primary screen, cell-based, galactose medium, ATP luminescence (AID 1645843;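 active means z-score of at least 1.8 in each of two replicates, scored against plate mean and spread of sample wells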;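 further: positive z means more ATP and so rescue of galactose-driven cybrid death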). The conditions noted are these: complex I mutant cybrid cells, 72 h, stronger effect = higher value.
Setting [15] is: MELAS cybrid survival, CellTiter-Glo 48 h, stronger effect = higher value.
Setting [16] is: Rieske KO mouse fibroblast survival, CellTiter-Glo 72 h.
[17] abbreviates: measured here: relative caspase fold change +Dox/-Dox.
The mark [18] stands for this setting: measured here: total cells with miR-34 induction, stronger effect = lower value.
[19] abbreviates: measured here: total cells without miR-34 induction.

The structures appear in SMILES notation. Several values for one entry are separate records, joined by “and”; a condition that tells them apart may be missing. Equal entries are not always repeated. Activity calls are given as the source filed them.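 How the source made its calls, unless noted: active means compounds whose cell count with miR-34 switched on is under 0.7 times the count with it off; inactive means the rest.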

Chain of NAD(+) hydrolase SARM1 (Homo sapiens) (Q6SZW1 whole entry, looked up): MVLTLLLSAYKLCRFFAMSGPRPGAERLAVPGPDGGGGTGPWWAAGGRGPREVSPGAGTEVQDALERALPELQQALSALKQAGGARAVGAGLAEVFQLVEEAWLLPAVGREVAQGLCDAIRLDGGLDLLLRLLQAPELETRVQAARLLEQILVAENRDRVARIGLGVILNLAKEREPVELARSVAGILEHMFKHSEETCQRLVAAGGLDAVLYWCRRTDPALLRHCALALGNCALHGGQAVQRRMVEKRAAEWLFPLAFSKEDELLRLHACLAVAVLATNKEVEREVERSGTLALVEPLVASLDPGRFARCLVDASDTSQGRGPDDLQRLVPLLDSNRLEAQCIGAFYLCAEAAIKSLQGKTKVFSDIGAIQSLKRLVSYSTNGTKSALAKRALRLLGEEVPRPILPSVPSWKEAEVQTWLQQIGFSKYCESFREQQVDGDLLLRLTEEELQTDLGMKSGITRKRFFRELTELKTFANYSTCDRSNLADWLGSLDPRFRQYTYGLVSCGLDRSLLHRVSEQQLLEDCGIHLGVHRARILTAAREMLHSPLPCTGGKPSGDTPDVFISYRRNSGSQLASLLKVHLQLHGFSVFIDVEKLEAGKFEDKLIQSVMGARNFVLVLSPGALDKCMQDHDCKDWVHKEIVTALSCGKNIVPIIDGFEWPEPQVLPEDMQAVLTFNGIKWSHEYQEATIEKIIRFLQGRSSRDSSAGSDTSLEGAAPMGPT

For the compound `CCN[C@@H](C)Cc1cccc(C(F)(F)F)c1`, the nuclear beta-catenin stimulation was 3% (inactive) in [1] (at 10 µM) and 2.2% in experiment [1] (stimulation, at 2 µM). In addition, the insulin secretion stimulation in experiment [2] was 8.8% (inactive). Moreover, the viability decrease in experiment [3] is -3.65% (inactive). The tube area decrease in experiment [4] was 29.2% (active). Also, in experiment [5], the GLP1 secretion stimulation was 1.3% (inactive). Besides, the inhibition of viability in experiment [6] is -3.9% (inactive). Besides, the viability decrease (inhibition) was 17.9% (inactive) in [7] and -6.6% (inactive) in experiment [8]. Moreover, the z-score is -1.11 (inactive) in experiment [9] (setting [15]) and 0.177 in experiment [9] (setting [16]).
What is called viability is a read-out of living cells in per cent, often relative to untreated cells. As for `OC(c1ccccc1)(c1ccccc1)C1CCNCC1`, the survival in experiment [10] is 34.8 (inactive). The parasite load remaining in experiment [11] is 42.4% (inactive) and 92.2% (inactive). In addition, in experiment [11], the viability is 47.4% and 92.3%. The nuclear beta-catenin stimulation in experiment [1] (at 10 µM) is -0.1% (inactive); in experiment [1] (stimulation, at 2 µM) it was 0.4%. In addition, the insulin secretion stimulation in [2] was 17.4% (inactive). For the same compound, the viability decrease in [3] is -5.8% (inactive). In experiment [4], the tube area decrease is 27.7% (inactive). Moreover, the GLP1 secretion stimulation in [5] is 0.1% (inactive). In experiment [6], the inhibition of viability is -10.1% (inactive). Further, the viability decrease (inhibition) in [7] is 117% (active); in [8], 2.9% (inactive). Also, the fold change is 0.979 (inactive) and 0.871 (inactive) in experiment [12] (stronger effect = lower value); 1.21 and 1 in experiment [12] (setting [17]). Also, the cell count in experiment [12] (setting [18]) was 8990 and 7950; in experiment [12] (setting [19]) it was 9180 and 9130. For the same compound, the z-score in experiment [9] (setting [15]) was -0.109 (inactive) and -0.124 (inactive); in experiment [9] (setting [16]), -0.152 and 0.513.
Take `CC(C)(C)CC(C)(C)c1ccc(O)cc1`: the nuclear beta-catenin stimulation was -1.8% (inactive) in experiment [1] (at 10 µM) and -0.9% in [1] (stimulation, at 2 µM). In addition, the insulin secretion stimulation in [2] was 4% (inactive). In addition, the viability decrease in experiment [3] was 84.6% (active). Further, in [4], the tube area decrease is 66.9% (active). Also, the GLP1 secretion stimulation in experiment [5] is 28.5% (active). In addition, the inhibition of viability in experiment [6] was 74.8% (active). Also, the viability decrease (inhibition) in [7] was 142% (active); in experiment [8] it was 104% (active). In addition, the remaining NAD in [13] was 10 nM (inactive).
For the compound `CCOC(=O)c1ccccc1C(=O)OCC`, the nuclear beta-catenin stimulation was -0.2% (inactive) in experiment [1] (at 10 µM) and -0.3% in experiment [1] (stimulation, at 2 µM). Besides, in experiment [2], the insulin secretion stimulation was 2.85% (inactive). Besides, the GLP1 secretion stimulation in [5] was 0.4% (inactive).
Regarding `CCC(C(N)=O)N1CCCC1=O` (configuration not stated), the nuclear beta-catenin stimulation in experiment [1] (at 10 µM) was -0.1% (inactive); in experiment [1] (stimulation, at 2 µM), -0.2%. The insulin secretion stimulation in experiment [2] is 1.4% (inactive). In addition, the viability decrease in [3] is -0.8% (inactive). In addition, in [4], the tube area decrease was -18.3% (inactive). For the same compound, the GLP1 secretion stimulation in [5] was 0.6% (inactive). Besides, the inhibition of viability in [6] was -4.9% (inactive). The viability decrease (inhibition) in experiment [7] was -0.6% (inactive); in [8], -1.1% (inactive). Besides, the fold change in [12] (stronger effect = lower value) was 0.925 (inactive) and 0.884 (inactive); in experiment [12] (setting [17]), 1.53 and 10.7. Also, the cell count in experiment [12] (setting [18]) is 9780 and 8770; in experiment [12] (setting [19]), 10600 and 9920. The z-score in experiment [9] (setting [15]) was 2 (active); in experiment [9] (setting [16]) it was 0.478; in experiment [14], 0.645 (inactive).
As to `Clc1ccc(CCC(Cn2ccnc2)Sc2c(Cl)cccc2Cl)cc1` (configuration not stated), the survival in [10] is 15 (inactive). The parasite load remaining in experiment [11] is 5.94% (inactive) and 63.9% (inactive). Further, the viability in experiment [11] is 103% and 82.5%. Also, the nuclear beta-catenin stimulation in experiment [1] (at 10 µM) is 15.6% (inactive); in [1] (stimulation, at 2 µM) it was 4.3%. Further, the insulin secretion stimulation in experiment [2] was -0.2% (inactive). For the same compound, in [3], the viability decrease was 101% (active). The tube area decrease in experiment [4] is 109% (active). For the same compound, in experiment [5], the GLP1 secretion stimulation is 20.8% (active). The inhibition of viability in experiment [6] was 101% (active). The values for the viability decrease (inhibition) in experiment [7] and in experiment [8] were 123% (active) and 103% (active), respectively. Also, the fold change in experiment [12] (stronger effect = lower value) is 0.969 (inactive) and 0.821 (inactive) and 0.887 (inactive); in experiment [12] (setting [17]), 0.807 and 1.54 and 0.572. Also, the cell count is 5090 and 6860 and 7040 in [12] (setting [18]); 5260 and 8350 and 7940 in experiment [12] (setting [19]). For the same compound, the z-score is 0.075 (inactive) and -0.442 (inactive) in [9] (setting [15]); -0.608 and 0.109 in experiment [9] (setting [16]).

Values taken from PubChem BioAssay.
